# Results taken from the supplement of paper PMC8728848.
# About 410 targets per protein were measured; listed, in parts, are those with the strongest signals and a random draw of the rest.
# B1: Gal 3 (Homo sapiens), P17931 (protein)
# chain: MADNFSLHDALSGSGNPNPQGWPGAWGNQPAGAGGYPGASYPGAYPGQAPPGAYPGQAPPGAYHGAPGAYPGAPAPGVYPGPPSGPGAYPSSGQPSAPGAYPATGPYGAPAGPLIVPYNLPLPGGVVPRMLITILGTVKPNANILDFQRGNDVAFHFNPRFNENNRRVIVCNTKLDNNWGREERQSVFPFESGKPFKIQVLVEPDHFKVAVNDAHLLQYNHRVKKLNEISKLGISGDIDLTSASYTMI
# Tests used:
# Assay in all cases: glycan array binding signal (z-score within array); higher = stronger binding
# Conditions in all cases: glycan notation: IUPAC condensed, linker removed
# [1] = biological target: Fuc(a1-2)Gal(b1-3)GlcNAc(b1-3)Gal(b1-4)Glc
# Procedure, shortened: (§1)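 Negative Z-scores can be read as non-binding. The Z-score is calculated within each array and then averaged across arrays of one protein sequence at different concentrations or buffers and across linkers. Arrays, 3228 in all, were curated from the Consortium for Functional Glycomics database and kept only where the protein sequence was available.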
# [2] = biological target: Fuc(a1-2)Gal(b1-3)[Fuc(a1-4)]GlcNAc(b1-3)[Gal(b1-4)GlcNAc(b1-6)]Gal(b1-4)Glc
# Procedure, shortened: as §1
# [3] = biological target: Fuc(a1-2)Gal(b1-4)GlcNAc(b1-3)Gal(b1-4)GlcNAc(b1-3)Gal(b1-4)GlcNAc
# Procedure, shortened: as §1
# [4] = biological target: Fuc(a1-2)[Gal(a1-3)]Gal(b1-3)GlcNAc(b1-2)Man(a1-3)[Fuc(a1-2)[Gal(a1-3)]Gal(b1-3)GlcNAc(b1-2)Man(a1-6)]Man(b1-4)GlcNAc(b1-4)GlcNAc
# Procedure, shortened: as §1
# [5] = biological target: Fuc(a1-2)[Gal(a1-3)]Gal(b1-4)GlcNAc(b1-2)Man(a1-3)[Fuc(a1-2)[Gal(a1-3)]Gal(b1-4)GlcNAc(b1-2)Man(a1-6)]Man(b1-4)GlcNAc(b1-4)GlcNAc
# Procedure, shortened: as §1
# [6] = biological target: Fuc(a1-2)[GalNAc(a1-3)]Gal(b1-4)GlcNAc
# Procedure, shortened: as §1
# [7] = biological target: Fuc(a1-2)[GalNAc(a1-3)]Gal(b1-4)GlcNAc(b1-2)Man(a1-3)[Fuc(a1-2)[GalNAc(a1-3)]Gal(b1-4)GlcNAc(b1-2)Man(a1-6)]Man(b1-4)GlcNAc(b1-4)GlcNAc
# Procedure, shortened: as §1
# [8] = biological target: Fuc(a1-2)[GalNAc(a1-3)]Gal(b1-4)GlcNAc(b1-3)Gal(b1-4)GlcNAc(b1-3)Gal(b1-4)GlcNAc
# Procedure, shortened: as §1
# [9] = biological target: Fuc(a1-2)[GalNAc(b1-3)]Gal
# Procedure, shortened: as §1
# [10] = biological target: Fuc(a1-3)[Gal(b1-4)]GlcNAc6S
# Procedure, shortened: as §1
# [11] = biological target: Gal(a1-3)Gal(b1-4)GlcNAc(b1-3)GalNAc
# Procedure, shortened: as §1
# [12] = biological target: Gal(a1-3)[Gal(a1-4)]Gal(b1-4)GlcNAc
# Procedure, shortened: as §1
# [13] = biological target: Gal(a1-4)Gal(b1-3)GlcNAc(b1-2)Man(a1-3)[Gal(a1-4)Gal(b1-3)GlcNAc(b1-2)Man(a1-6)]Man(b1-4)GlcNAc(b1-4)GlcNAc
# Procedure, shortened: as §1
# [14] = biological target: Gal(b1-3)Gal(b1-4)GlcNAc(b1-2)Man(a1-3)[Gal(b1-3)Gal(b1-4)GlcNAc(b1-2)Man(a1-6)]Man(b1-4)GlcNAc(b1-4)GlcNAc
# Procedure, shortened: as §1
# [15] = biological target: Gal(b1-3)GalNAc(a1-3)[Fuc(a1-2)]Gal(b1-4)GlcNAc
# Procedure, shortened: as §1
# [16] = biological target: Gal(b1-3)[Neu5Ac(b2-6)]GalNAc
# Procedure, shortened: as §1
# [17] = biological target: Gal(b1-4)GlcNAc(b1-2)[Gal(b1-4)GlcNAc(b1-4)]Man(a1-3)[Gal(b1-4)GlcNAc(b1-2)[Gal(b1-4)GlcNAc(b1-6)]Man(a1-6)]Man(b1-4)GlcNAc(b1-4)GlcNAc
# Procedure, shortened: as §1
# [18] = biological target: Gal(b1-4)GlcNAc(b1-3)Gal(b1-3)GlcNAc
# Procedure, shortened: as §1
# [19] = biological target: Gal(b1-4)GlcNAc(b1-3)Gal(b1-4)GlcNAc(b1-3)Gal(b1-4)GlcNAc
# Procedure, shortened: as §1
# [20] = biological target: Gal(b1-4)GlcNAc(b1-3)[GlcNAc(b1-6)]Gal(b1-4)GlcNAc
# Procedure, shortened: as §1
# [21] = biological target: Gal3S(b1-4)[Fuc(a1-3)]Glc
# Procedure, shortened: as §1
# Gal6S(b1-4)Glc = biological target: Gal6S(b1-4)Glc
# Procedure, shortened: as §1
# [22] = biological target: GalNAc(b1-3)Gal(a1-6)Gal(b1-4)Glc
# Procedure, shortened: as §1
# [23] = biological target: GlcNAc(a1-6)Gal(b1-4)GlcNAc
# Procedure, shortened: as §1
# [24] = biological target: GlcNAc(b1-4)GlcNAc(b1-4)GlcNAc(b1-4)GlcNAc(b1-4)GlcNAc
# Procedure, shortened: as §1
# [25] = biological target: GlcNAc(b1-6)Gal(b1-4)GlcNAc
# Procedure, shortened: as §1
# GlcNAc(b1-6)GalNAc = biological target: GlcNAc(b1-6)GalNAc
# Procedure, shortened: as §1
# Kdn(a2-3)Gal(b1-4)Glc = biological target: Kdn(a2-3)Gal(b1-4)Glc
# Procedure, shortened: as §1
# Kdn(a2-3)Gal(b1-4)GlcNAc = biological target: Kdn(a2-3)Gal(b1-4)GlcNAc
# Procedure, shortened: as §1
# [26] = biological target: Man(a1-2)Man(a1-6)[Man(a1-3)]Man(a1-6)[Man(a1-2)Man(a1-2)Man(a1-3)]Man
# Procedure, shortened: as §1
binder,measurement,setting,value
B1,glycan array binding signal (z-score),[1],1.9
same,glycan array binding signal (z-score),[2],-0.331
same,glycan array binding signal (z-score),[3],3.62
same,glycan array binding signal (z-score),[4],3.84
same,glycan array binding signal (z-score),[5],5.09
same,glycan array binding signal (z-score),[6],2.16
same,glycan array binding signal (z-score),[7],4.33
same,glycan array binding signal (z-score),[8],4.1
same,glycan array binding signal (z-score),[9],-0.382
same,glycan array binding signal (z-score),[10],-0.391
same,glycan array binding signal (z-score),[11],0.949
same,glycan array binding signal (z-score),[12],-0.388
same,glycan array binding signal (z-score),[13],-0.389
same,glycan array binding signal (z-score),[14],4.28
same,glycan array binding signal (z-score),[15],2.57
same,glycan array binding signal (z-score),[16],-0.386
same,glycan array binding signal (z-score),[17],2.3
same,glycan array binding signal (z-score),[18],2.35
same,glycan array binding signal (z-score),[19],4.37
same,glycan array binding signal (z-score),[20],-0.307
same,glycan array binding signal (z-score),[21],-0.39
same,glycan array binding signal (z-score),Gal6S(b1-4)Glc,-0.376
same,glycan array binding signal (z-score),[22],-0.388
same,glycan array binding signal (z-score),[23],-0.392
same,glycan array binding signal (z-score),[24],-0.379
same,glycan array binding signal (z-score),[25],-0.389
same,glycan array binding signal (z-score),GlcNAc(b1-6)GalNAc,-0.391
same,glycan array binding signal (z-score),Kdn(a2-3)Gal(b1-4)Glc,-0.391
same,glycan array binding signal (z-score),Kdn(a2-3)Gal(b1-4)GlcNAc,-0.386
same,glycan array binding signal (z-score),[26],-0.379
